# In PubChem BioAssay (EPA / NIEHS):
# Activity calls are given as the source filed them. How the source made its calls: active means hit-call score of the fitted dose curve at least 0.9, where 1 is the maximum; inactive means score below 0.9.
# Legend:
# [1] = ATG_CRE_CIS: Attagene CIS-FACTORIAL HepG2 Assay for human cAMP Responsive Element (CRE) binding protein 3 (AID 2282926); conditions: HepG2 CRE cis-reporter, Attagene multiplexed mRNA; actives raise or lower the signal
# Method in brief: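 Assay format: transient reporter transfection of HepG2, 24 h treatment, total RNA isolation with DNase I step. Reporter abundance read by fluorescence after PCR and capillary separation; DMSO-normalised gain or loss fitting.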
# [2] = target: CCAAT/enhancer-binding protein beta (Homo sapiens) (UniProt P17676); assay: ATG_C_EBP_CIS: Attagene CIS-FACTORIAL HepG2 Assay for human CCAAT/Enhancer Binding Protein (C/EBP) beta (AID 2282927); conditions: HepG2 Attagene cis-factorial transcription factor reporter; actives raise or lower the signal
# Sequence of CCAAT/enhancer-binding protein beta (Homo sapiens) (P17676 whole entry, looked up): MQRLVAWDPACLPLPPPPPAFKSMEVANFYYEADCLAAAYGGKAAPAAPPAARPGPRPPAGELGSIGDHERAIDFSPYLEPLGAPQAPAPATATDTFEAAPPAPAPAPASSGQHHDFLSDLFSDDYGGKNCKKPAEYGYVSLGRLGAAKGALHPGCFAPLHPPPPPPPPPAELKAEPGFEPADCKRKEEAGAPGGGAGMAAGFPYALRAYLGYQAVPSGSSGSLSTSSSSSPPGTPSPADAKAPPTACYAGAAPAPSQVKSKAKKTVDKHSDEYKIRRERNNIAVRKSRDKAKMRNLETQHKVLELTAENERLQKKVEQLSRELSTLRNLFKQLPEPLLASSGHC
# Method in brief: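 Transiently transfected HepG2 (MRTU library, endogenous TF-driven promoters); 24 h dosing; total RNA → oligo(dT) RT → PCR → 6-FAM primer extension → HpaI digest → CE; fit bidirectionally vs DMSO.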
# [3] = ATG_CMV_CIS: Attagene CIS-FACTORIAL HepG2 Assay for human CMV (Internal Marker) (AID 2282928); conditions: HepG2 CMV promoter reporter, transcription factor profiling; actives raise or lower the signal;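 further: endpoint acts as a background internal control marker rather than a target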
# Method in brief: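 Fluorescence intensity of RT-PCR-derived reporter fragments, resolved by capillary electrophoresis, gives the signal. HepG2 liver cells bearing transfected cis-element reporters were treated 24 h; activity in either direction was fit relative to DMSO-treated controls.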
# [4] = ATG_DR4_LXR_CIS: Attagene CIS-FACTORIAL HepG2 Assay for human Liver X Receptor (LXR), DR4 submotif (AID 2282929); conditions: HepG2 Attagene DR4 cis-reporter, mRNA transcription; actives raise or lower the signal
# Method in brief: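 The endpoint is DR4-element-driven reporter transcripts after 24 h chemical exposure of transfected HepG2 cells. These were measured via RT-PCR and capillary electrophoresis, and gain or loss of signal was fitted relative to DMSO controls.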
# [5] = target: Aryl hydrocarbon receptor (Homo sapiens) (UniProt P35869); assay: ATG_Ahr_CIS: Attagene CIS-FACTORIAL HepG2 Assay for human Aryl Hydrocarbon Receptor (Ahr) (AID 2282930); conditions: HepG2 AhR cis-factorial reporter transcription; actives raise or lower the signal
# Sequence of Aryl hydrocarbon receptor (Homo sapiens) (P35869 whole entry, looked up): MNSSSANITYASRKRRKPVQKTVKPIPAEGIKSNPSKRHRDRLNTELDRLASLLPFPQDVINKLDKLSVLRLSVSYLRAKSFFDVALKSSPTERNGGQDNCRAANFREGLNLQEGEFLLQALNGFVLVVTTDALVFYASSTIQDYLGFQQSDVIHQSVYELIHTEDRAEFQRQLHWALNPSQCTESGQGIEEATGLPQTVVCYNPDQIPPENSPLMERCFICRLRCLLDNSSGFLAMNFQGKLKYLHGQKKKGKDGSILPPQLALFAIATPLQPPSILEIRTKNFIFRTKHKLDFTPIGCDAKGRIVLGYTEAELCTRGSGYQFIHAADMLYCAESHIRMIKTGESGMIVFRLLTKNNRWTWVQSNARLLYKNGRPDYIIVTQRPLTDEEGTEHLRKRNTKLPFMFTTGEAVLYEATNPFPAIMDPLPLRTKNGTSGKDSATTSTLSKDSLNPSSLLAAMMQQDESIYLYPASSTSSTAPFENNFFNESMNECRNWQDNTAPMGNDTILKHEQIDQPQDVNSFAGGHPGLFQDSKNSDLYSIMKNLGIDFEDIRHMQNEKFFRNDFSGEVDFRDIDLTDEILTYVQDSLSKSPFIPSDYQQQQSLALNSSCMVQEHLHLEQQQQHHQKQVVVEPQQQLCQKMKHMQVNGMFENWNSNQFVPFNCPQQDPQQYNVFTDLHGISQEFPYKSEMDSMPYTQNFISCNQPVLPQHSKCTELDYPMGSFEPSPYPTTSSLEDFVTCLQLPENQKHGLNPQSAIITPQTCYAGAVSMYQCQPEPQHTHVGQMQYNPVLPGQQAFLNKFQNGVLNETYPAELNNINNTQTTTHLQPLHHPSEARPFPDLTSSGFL
# Method in brief: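 Read-out: reporter mRNA quantified by RT-PCR with fluorescent primer extension and capillary electrophoresis. Human HepG2 liver cells carried transfected cis-promoter reporter units and were exposed to chemical for 24 h; gain or loss fitted relative to DMSO.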
# [6] = ATG_AP_1_CIS: Attagene CIS-FACTORIAL HepG2 Assay for human Activator Protein 1 (AP-1) (AID 2282931); conditions: HepG2 Attagene cis-factorial AP-1 reporter mRNA; actives raise or lower the signal
# Method in brief: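 Readout is reporter transcript level from endogenous transcription factor activity, quantified by RT-PCR with fluorescent primer extension and capillary electrophoresis. Transiently transfected HepG2 cells, 24 h exposure. Curves fitted both directions versus DMSO.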
# [7] = ATG_AP_2_CIS: Attagene CIS-FACTORIAL HepG2 Assay for human Activator Protein 2 (AP-2) (AID 2282932); conditions: HepG2 AP-2 cis-reporter, Attagene transcription factor profiling; actives raise or lower the signal
# Method in brief: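 Liver-derived HepG2 line, cis-reporter system measuring endogenous factors; 24 h dosing; reporter mRNA detected by fluorescent RT-PCR and capillary electrophoresis.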
# [8] = ATG_BRE_CIS: Attagene CIS-FACTORIAL HepG2 Assay for human Bone Morphogenetic Protein (BMP) Response Element (BRE) (AID 2282933); conditions: HepG2 BMP response element reporter, Attagene transcription factor profiling; actives raise or lower the signal
# Method in brief: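 Endogenous transcription factor activity read in transiently transfected HepG2 cells after 24 h chemical exposure. Bidirectional curve fitting against DMSO; readout is reporter transcript level by RT-PCR with capillary electrophoresis of labelled products.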
# [9] = target: Retinoic acid receptor alpha (Homo sapiens) (UniProt P10276); assay: ATG_DR5_RAR_CIS: Attagene CIS-FACTORIAL HepG2 Assay for human Retinoic Acid Receptor Alpha (RARE), DR5 submotif (AID 2282934); conditions: HepG2 Attagene cis-factorial RARE DR5 reporter, mRNA; actives raise or lower the signal
# Sequence of Retinoic acid receptor alpha (Homo sapiens) (P10276 whole entry, looked up): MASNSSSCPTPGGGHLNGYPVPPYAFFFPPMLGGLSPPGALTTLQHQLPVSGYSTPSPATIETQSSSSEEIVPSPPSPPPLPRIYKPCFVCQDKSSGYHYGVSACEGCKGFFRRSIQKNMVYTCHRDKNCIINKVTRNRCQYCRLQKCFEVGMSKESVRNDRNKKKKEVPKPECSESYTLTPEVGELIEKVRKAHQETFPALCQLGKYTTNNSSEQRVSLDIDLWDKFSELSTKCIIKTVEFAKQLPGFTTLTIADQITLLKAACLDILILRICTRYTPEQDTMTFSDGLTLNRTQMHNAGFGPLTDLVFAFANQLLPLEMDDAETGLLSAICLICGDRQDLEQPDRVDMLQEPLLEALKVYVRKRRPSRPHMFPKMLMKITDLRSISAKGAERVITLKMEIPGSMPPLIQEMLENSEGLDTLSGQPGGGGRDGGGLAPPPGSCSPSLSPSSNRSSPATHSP
# Method in brief: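 Read-out: DR5-driven reporter transcript measured by RT-PCR, 6-FAM primer extension, HpaI digest and capillary electrophoresis. Human HepG2 liver cells carry transiently transfected cis-element reporter constructs; dosing lasts 24 h. Gain or loss of signal fitted against DMSO baseline.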
# [10] = target: Transcription factor E2F1 (Homo sapiens) (UniProt Q01094); assay: ATG_E2F_CIS: Attagene CIS-FACTORIAL HepG2 Assay for human E2F Transcription Factor 1 (AID 2282935); conditions: HepG2 Attagene cis-reporter, E2F reporter RNA transcripts; actives raise or lower the signal
# Sequence of Transcription factor E2F1 (Homo sapiens) (Q01094 whole entry, looked up): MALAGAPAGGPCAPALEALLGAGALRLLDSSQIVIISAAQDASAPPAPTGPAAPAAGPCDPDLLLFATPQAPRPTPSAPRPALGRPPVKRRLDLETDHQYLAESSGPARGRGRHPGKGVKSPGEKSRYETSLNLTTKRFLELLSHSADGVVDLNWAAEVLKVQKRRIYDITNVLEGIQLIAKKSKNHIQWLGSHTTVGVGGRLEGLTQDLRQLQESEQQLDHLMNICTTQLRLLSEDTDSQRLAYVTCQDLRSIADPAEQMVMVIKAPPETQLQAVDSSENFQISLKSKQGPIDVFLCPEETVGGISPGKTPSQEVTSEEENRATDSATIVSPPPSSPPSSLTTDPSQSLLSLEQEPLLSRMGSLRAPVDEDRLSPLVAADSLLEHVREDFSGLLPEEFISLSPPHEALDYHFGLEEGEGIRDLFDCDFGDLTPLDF
# Method in brief: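 Liver-derived HepG2 cells expressing transfected promoter-driven reporter units received test chemical for 24 hours. Signal gains or losses were fitted bidirectionally against DMSO.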
# [11] = ATG_E_Box_CIS: Attagene CIS-FACTORIAL HepG2 Assay for human Enhancer Box (E-box) (AID 2282936); conditions: HepG2 E-box cis-reporter transcription, actives raise or lower the signal
# Method in brief: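 In this cell-based setup, HepG2 cells bearing transfected promoter-driven reporter units were exposed to chemicals for 24 h; reporter transcripts were amplified, 6-FAM-labelled, cut with HpaI and sized by capillary electrophoresis.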
# [12] = ATG_M_61_CIS: Attagene CIS-FACTORIAL HepG2 Assay for M61 Transcription Factor (Internal Marker) (AID 2282937); conditions: HepG2 Attagene CIS-FACTORIAL M61 internal marker reporter; actives raise or lower the signal
# Method in brief: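 Readout is reporter mRNA by RT-PCR, fluorescent primer extension and capillary electrophoresis, with gain or loss fitted relative to DMSO. Transfected HepG2 cells carrying endogenous-TF-driven cis reporters were exposed to chemicals for 24 hours.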
# [13] = ATG_EGR_CIS: Attagene CIS-FACTORIAL HepG2 Assay for human Early Growth Response 1 (EGR1) (AID 2282938); conditions: HepG2 Attagene CIS-FACTORIAL EGR reporter mRNA; actives raise or lower the signal
# Method in brief: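 After 24 h compound exposure, RNA from reporter-transfected HepG2 cells was reverse-transcribed, PCR-amplified, fluorescently labelled and resolved by capillary electrophoresis. EGR1 reporter transcript changes, up or down, were fitted against DMSO, reflecting endogenous transcription-factor activity.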
# [14] = ATG_M_19_CIS: Attagene CIS-FACTORIAL HepG2 Assay for M19 Transcription Factor (Internal Marker) (AID 2282939); conditions: HepG2 Attagene CIS-FACTORIAL M19 internal marker reporter; actives raise or lower the signal
# Method in brief: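 Internal marker readout, fitted in both directions against DMSO, from HepG2 cells carrying transfected cis-element reporter constructs; RT-PCR and capillary electrophoresis of reporter mRNA after 24 h exposure.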
# [15] = ATG_ERE_CIS: Attagene CIS-FACTORIAL HepG2 Assay for Estrogen Response Element (ERE) (AID 2282940); conditions: HepG2 ERE cis-reporter, Attagene RNA transcript; actives raise or lower the signal
# Method in brief: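 After 24 h compound treatment, RNA from transfected HepG2 cells was reverse-transcribed, reporter cDNA PCR-amplified, FAM-labelled, HpaI-cut and resolved by capillary electrophoresis. ERE-driven cis reporter transcripts reflect endogenous factors; gain or loss scored against DMSO.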
# [16] = ATG_Ets_CIS: Attagene CIS-FACTORIAL HepG2 Assay for human Erythroblast Transformation Specific (ETS) (AID 2282941); conditions: HepG2 ETS cis-reporter transcription, actives raise or lower the signal
# Method in brief: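 Multiplexed reporter transcript profiling: HepG2, 24 h treatment, total RNA to cDNA, PCR, 6-FAM labelling, HpaI cut, capillary electrophoresis. Gain- or loss-of-signal fitted against DMSO.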
# [17] = target: Hepatocyte nuclear factor 3-beta (Homo sapiens) (UniProt Q9Y261); assay: ATG_FoxA2_CIS: Attagene CIS-FACTORIAL HepG2 Assay for human Forkhead box A2 (FOXA2) (AID 2282942); conditions: HepG2 cis-reporter transcription factor activity, 24 h; actives raise or lower the signal
# Sequence of Hepatocyte nuclear factor 3-beta (Homo sapiens) (Q9Y261 whole entry, looked up): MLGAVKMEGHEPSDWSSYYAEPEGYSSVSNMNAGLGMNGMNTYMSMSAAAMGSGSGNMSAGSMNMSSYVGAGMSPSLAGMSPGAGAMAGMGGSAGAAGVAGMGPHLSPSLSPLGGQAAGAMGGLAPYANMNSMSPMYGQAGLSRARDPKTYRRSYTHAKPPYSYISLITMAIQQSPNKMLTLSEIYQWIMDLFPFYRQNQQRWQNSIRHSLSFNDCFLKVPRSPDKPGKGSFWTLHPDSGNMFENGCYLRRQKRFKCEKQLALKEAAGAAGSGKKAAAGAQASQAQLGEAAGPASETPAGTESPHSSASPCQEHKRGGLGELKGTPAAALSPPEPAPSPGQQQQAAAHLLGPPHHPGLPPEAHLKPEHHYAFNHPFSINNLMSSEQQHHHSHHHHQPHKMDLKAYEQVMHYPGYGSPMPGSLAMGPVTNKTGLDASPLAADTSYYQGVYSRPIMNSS
# Method in brief: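 Endogenous transcription factor activity is captured via cis-element-driven reporter transcripts in transfected HepG2. Total RNA taken at 24 h post-dosing; labelled RT-PCR products resolved by capillary electrophoresis. Gain or loss fitted versus DMSO.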
# [18] = ATG_FoxO_CIS: Attagene CIS-FACTORIAL HepG2 Assay for human Forkhead box O (FoxO) (AID 2282943); conditions: HepG2 Attagene cis-reporter, FoxO element, mRNA; actives raise or lower the signal
# Method in brief: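 Read-out: fluorescence of 6-FAM-labelled reporter cDNA fragments resolved by capillary electrophoresis. Transiently transfected HepG2 cells were dosed for 24 h; activity fitted in both directions relative to DMSO controls.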
# [19] = ATG_GATA_CIS: Attagene CIS-FACTORIAL HepG2 Assay for human GATA Binding Protein (AID 2282944); conditions: HepG2 GATA cis-element reporter, Attagene multiplex mRNA; actives raise or lower the signal
# Method in brief: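 Reporter transcripts from a GATA cis-regulated unit, among multiplexed reporters in transfected HepG2 cells, were measured by RT-PCR with capillary electrophoresis after 24 h dosing. Induction or loss scored relative to DMSO.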
# [20] = ATG_GLI_CIS: Attagene CIS-FACTORIAL HepG2 Assay for human Zinc Finger Protein GLI1 (AID 2282945); conditions: HepG2, Attagene cis-factorial reporter mRNA, GLI element; actives raise or lower the signal
# Method in brief: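 Transiently transfected HepG2 cells report endogenous transcription factor activity via cis-element-driven reporter units. After 24 h compound exposure, reporter mRNA was measured by RT-PCR with capillary electrophoresis; bidirectional fitting against DMSO baseline.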
smiles,measurement,setting,value
CC(C)C1=CC2=CC[C@@H]3[C@](C)(CCC[C@@]3(C)C(=O)O)[C@H]2CC1,outcome,[1],inactive
same,outcome,[2],inactive
same,AC50,[3],135 µM (active)
same,AC50,[4],3.7 µM (active)
same,AC50,[5],31.6 µM (active)
same,AC50,[6],149 µM (active)
same,outcome,[7],inactive
same,outcome,[8],inactive
same,outcome,[9],inactive
same,outcome,[10],inactive
same,outcome,[11],inactive
same,outcome,[12],inactive
same,AC50,[13],60.3 µM (active)
same,outcome,[14],inactive
same,outcome,[15],inactive
same,outcome,[16],inactive
same,outcome,[17],inactive
same,outcome,[18],inactive
same,AC50,[19],54.1 µM (active)
same,outcome,[20],inactive
[Cl][In]([Cl])[Cl],outcome,[1],inactive
same,outcome,[2],inactive
same,outcome,[3],inactive
same,outcome,[4],inactive
same,outcome,[5],inactive
same,outcome,[6],inactive
same,outcome,[7],inactive
same,outcome,[8],inactive
same,outcome,[9],inactive
same,outcome,[10],inactive
same,outcome,[11],inactive
same,outcome,[12],inactive
same,outcome,[13],inactive
same,outcome,[14],inactive
same,AC50,[15],163 µM (active)
same,outcome,[16],inactive
same,outcome,[17],inactive
same,outcome,[18],inactive
same,outcome,[19],inactive
same,outcome,[20],inactive
CCC(C)OC(=O)c1ccc(O)cc1 (stereo not given),outcome,[1],inactive
same,outcome,[2],inactive
same,AC50,[3],67.6 µM (active)
same,outcome,[4],inactive
same,outcome,[5],inactive
same,outcome,[6],inactive
same,outcome,[7],inactive
same,outcome,[8],inactive
same,outcome,[9],inactive
same,outcome,[10],inactive
same,outcome,[11],inactive
same,outcome,[12],inactive
same,outcome,[13],inactive
same,outcome,[14],inactive
same,AC50,[15],0.868 µM (active)
same,outcome,[16],inactive
same,outcome,[17],inactive
same,outcome,[18],inactive
same,outcome,[19],inactive
same,outcome,[20],inactive
CC1(C)[C@H]2CC[C@]1(C)C(=O)C2,outcome,[1],inactive
same,outcome,[2],inactive
same,outcome,[3],inactive
same,outcome,[4],inactive
same,outcome,[5],inactive
same,outcome,[6],inactive
same,outcome,[7],inactive
same,outcome,[8],inactive
same,outcome,[9],inactive
same,outcome,[10],inactive
same,outcome,[11],inactive
same,outcome,[12],inactive
same,outcome,[13],inactive
same,outcome,[14],inactive
same,outcome,[15],inactive
same,outcome,[16],inactive
same,outcome,[17],inactive
same,outcome,[18],inactive
same,outcome,[19],inactive
same,outcome,[20],inactive
CCCCCCCCCCCCCCCC(=O)OCC,outcome,[1],inactive
same,outcome,[2],inactive
same,outcome,[3],inactive
same,outcome,[4],inactive
same,outcome,[5],inactive
same,outcome,[6],inactive
same,outcome,[7],inactive
same,outcome,[8],inactive
same,outcome,[9],inactive
same,outcome,[10],inactive
same,outcome,[11],inactive
same,outcome,[12],inactive
same,outcome,[13],inactive
same,outcome,[14],inactive
same,outcome,[15],inactive
same,outcome,[16],inactive
same,outcome,[17],inactive
same,outcome,[18],inactive
same,outcome,[19],inactive
same,outcome,[20],inactive
c1ccc2c(c1)ccc1cc3c(ccc4ccccc43)cc12,outcome,[1],inactive
same,outcome,[2],inactive
same,outcome,[3],inactive
same,outcome,[4],inactive
same,AC50,[5],0.0244 µM (active)
same,outcome,[6],inactive
same,outcome,[7],inactive
same,outcome,[8],inactive
same,outcome,[9],inactive
same,outcome,[10],inactive
same,outcome,[11],inactive
same,outcome,[12],inactive
same,outcome,[13],inactive
same,outcome,[14],inactive
same,AC50,[15],0.18 µM (active)
same,outcome,[16],inactive
same,AC50,[17],0.0767 µM (active)
same,outcome,[18],inactive
same,outcome,[19],inactive
same,outcome,[20],inactive
